About 79,000 compounds went through this panel and 15% of them were active in at least one assay; those are over-represented in the sample as a whole. Activity calls are given as the source filed them. Rule as the data show it: active = growth inhibition above about 70%; inactive = the rest.
Tests used:
[1] = NCI Yeast Anticancer Drug Screen. Data for the rad52 strain (AID 147);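 also: 0% = growth of vehicle-treated control cultures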; conditions: S. cerevisiae rad52 mutant growth inhibition, hits give high values
In short: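 The repair-mutant yeast strain was incubated with compounds, then growth was read and inhibition derived relative to vehicle.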

[2] = NCI Yeast Anticancer Drug Screen. Data for the wt1 strain (AID 149);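 also: 0% = growth of vehicle-treated wt1 cultures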; conditions: S. cerevisiae wt1 strain (SPY 50644) growth inhibition, hits give high values
In short: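 The wt1 strain was treated with compounds, and growth was compared with vehicle-treated cultures to give inhibition.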

[3] = NCI Yeast Anticancer Drug Screen. Data for the rad50EPP+ strain (AID 151);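 also: 0% = growth of vehicle-treated control cultures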; conditions: S. cerevisiae rad50 mutant strain, hits give high values
In short: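 Vehicle-normalised growth inhibition; rad50EPP+ yeast strain, altered in DNA damage repair, compound-treated.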

[4] = NCI Yeast Anticancer Drug Screen. Data for the mgt1 strain (AID 153); conditions: S. cerevisiae mgt1 mutant growth inhibition, hits give high values
In short: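 Vehicle-normalized growth inhibition is determined in mgt1 yeast, a strain selected for a defined alteration in DNA repair or cell cycle control.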

[5] = NCI Yeast Anticancer Drug Screen. Data for the rad50 strain (AID 155);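 also: 0% = growth of vehicle-only cultures of the same strain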; conditions: S. cerevisiae rad50 strain growth inhibition, hits give high values
In short: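 Cells are treated with compound, grown, and their growth is then scored against vehicle-only cultures of the same repair-deficient yeast strain.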

[6] = NCI Yeast Anticancer Drug Screen. Data for the mec2-1 strain (AID 157); conditions: S. cerevisiae mec2-1 strain, hits give high values
In short: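 Mutant yeast (mec2-1) grown with compound; growth inhibition relative to vehicle control reported.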

[7] = NCI Yeast Anticancer Drug Screen. Data for the rad14 strain (AID 159);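 also: 0% = growth of vehicle-treated control cultures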; conditions: S. cerevisiae rad14 strain growth inhibition, hits give high values
In short: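 Readout: yeast growth inhibition, referenced to vehicle-only cultures. Strain bears a defined alteration in DNA damage repair.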

[8] = NCI Yeast Anticancer Drug Screen. Data for the sgs1 mgt1 strain (AID 161);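 also: 0% = growth of cultures given vehicle only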; conditions: S. cerevisiae sgs1 mgt1 strain, hits give high values
In short: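 Compounds are added to genetically altered yeast, and growth is compared with cultures given vehicle alone to give percent inhibition.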

[9] = NCI Yeast Anticancer Drug Screen. Data for the CLN2oe strain (AID 163);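 also: 0% = growth of vehicle-only control cultures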; conditions: S. cerevisiae CLN2oe strain, hits give high values
In short: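 Compounds are applied to yeast harbouring a defined cell-cycle control change; reduced growth compared with vehicle-treated controls gives the value.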

[10] = NCI Yeast Anticancer Drug Screen. Data for the cln2 rad14 strain (AID 165);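 also: 0% = growth equal to vehicle treated cultures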; conditions: S. cerevisiae cln2 rad14 strain, hits give high values
In short: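 Readout is yeast growth inhibition versus vehicle-treated controls, using a strain with cln2 and rad14 alterations exposed to compound.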

[11] = NCI Yeast Anticancer Drug Screen. Data for the bub3 strain (AID 167); conditions: S. cerevisiae bub3 mutant strain, hits give high values
In short: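 Part of a panel of yeast mutants defective in DNA damage repair or cell cycle regulation. Each strain is grown with compound, and inhibition is calculated relative to solvent-treated cultures.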

[12] = NCI Yeast Anticancer Drug Screen. Data for the wt2 strain (AID 169);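 also: 0% = growth of vehicle-treated yeast cultures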; conditions: S. cerevisiae wt2 strain growth inhibition, hits give high values
In short: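 Against vehicle-treated controls, the growth of yeast exposed to each compound was compared, and the inhibition was recorded.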

[13] = NCI Yeast Anticancer Drug Screen. Data for the mlh1 strain (AID 171);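 also: 0% = growth of vehicle-treated control cultures of the same strain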; conditions: S. cerevisiae mlh1 strain growth inhibition, hits give high values
In short: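 Measured: yeast growth. Reference: vehicle-treated controls. Organism: strain with a defined alteration affecting DNA damage repair or cell cycle control, treated with compound.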

[14] = NCI Yeast Anticancer Drug Screen. Data for the sgs1 strain (AID 173);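 also: 0% = growth of vehicle-only control cultures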; conditions: S. cerevisiae sgs1 mutant, hits give high values
In short: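 Each compound was added to cultures of the altered yeast strain. Growth was recorded, and inhibition was derived by comparison with vehicle controls.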

[15] = NCI Yeast Anticancer Drug Screen. Data for the mlh1 rad18 strain (AID 175); conditions: S. cerevisiae mlh1 rad18 strain growth inhibition, hits give high values
In short: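 Genetically defined yeast (DNA repair-deficient) exposed to compounds; growth inhibition determined relative to vehicle.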

[16] = NCI Yeast Anticancer Drug Screen. Data for the rad18 strain (AID 177); conditions: S. cerevisiae rad18 mutant growth inhibition, hits give high values
In short: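 Vehicle-treated cultures served as the baseline for scoring compound-induced growth inhibition in DNA-repair-mutant yeast.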

[17] = at 5.0 µM (retest, dose inferred, filed as 0.5)
[18] = at 50.0 µM (retest, dose inferred, filed as 5.0)

Measured: growth inhibition

O=C(CCc1ccccc1)ON1C(=S)C(c2ccccc2)(c2ccccc2)N=C1Sc1ccccc1
active: [5]; [17] 91% | [5]; [18] 96% | [6]; [18] 94% | [11]; at 50.0 µM 78.7% | [15]; [18] 86% | [15]; at 50.0 µM 88.8%
inactive: [1]; at 1.2 µM 13% | [1]; at 3.7 µM 9% | [1]; at 11.0 µM 19% | [1]; at 33.0 µM 23% | [1]; at 100.0 µM 36% | [2]; at 1.2 µM 6% | [2]; at 3.7 µM 6% | [2]; at 11.0 µM 13% | [2]; at 33.0 µM 14% | [2]; at 100.0 µM 17% | [3]; at 1.2 µM 0% | [3]; at 3.7 µM -6% | [3]; at 11.0 µM 1% | [3]; at 33.0 µM 7% | [3]; at 100.0 µM 5% | [4]; at 1.2 µM 44% | [4]; at 3.7 µM 50% | [4]; at 11.0 µM 51% | [4]; at 33.0 µM 54% | [4]; at 100.0 µM 56% | [5]; at 1.2 µM 36% | [5]; at 3.7 µM 34% | [5]; at 11.0 µM 31% | [5]; at 33.0 µM 29% | [5]; at 50.0 µM 50% | [5]; at 100.0 µM 28% | [6]; at 1.2 µM 22% | [6]; at 3.7 µM 14% | [6]; [17] 23% | [6]; at 11.0 µM 6% | [6]; at 33.0 µM 7% | [6]; at 50.0 µM 61% | [6]; at 100.0 µM 26% | [7]; at 1.2 µM 20% | [7]; at 3.7 µM 20% | [7]; at 11.0 µM 27% | [7]; at 33.0 µM 21% | [7]; at 100.0 µM 36% | [8]; [17] -22% | [8]; [18] 37% | [8]; at 50.0 µM 56.6% | [9]; at 1.2 µM 4% | [9]; at 3.7 µM -8% | [9]; at 11.0 µM -4% | [9]; at 33.0 µM 19% | [9]; at 100.0 µM 57% | [10]; [17] -2% | [10]; [18] 35% | [10]; at 50.0 µM 45.9% | [11]; at 1.2 µM 6% | [11]; at 3.7 µM -10% | [11]; [17] -1% | [11]; at 11.0 µM -5% | [11]; at 33.0 µM -7% | [11]; [18] 32% | [11]; at 100.0 µM 22% | [12]; at 1.2 µM 1% | [12]; at 3.7 µM -4% | [12]; at 11.0 µM 0% | [12]; at 33.0 µM 14% | [12]; at 100.0 µM 44% | [13]; at 1.2 µM 44% | [13]; at 3.7 µM 50% | [13]; at 11.0 µM 51% | [13]; at 33.0 µM 54% | [13]; at 100.0 µM 56% | [14]; at 1.2 µM 43% | [14]; at 3.7 µM 44% | [14]; at 11.0 µM 46% | [14]; at 33.0 µM 49% | [14]; at 100.0 µM 56% | [15]; [17] 28% | [16]; at 1.2 µM 21% | [16]; at 3.7 µM 19% | [16]; at 11.0 µM 10% | [16]; at 33.0 µM 21% | [16]; at 100.0 µM 40%
